In PubChem BioAssay (EPA / NIEHS) one finds outcome and AC50 data, which are given here for four compounds.

Active and inactive are the calls of the source. The calls were made as follows: active = hit-call score of the fitted dose curve at least 0.9, where 1 is the maximum; inactive = score below 0.9.

Experiment [1] can be described thus: ATG_CRE_CIS: Attagene CIS-FACTORIAL HepG2 Assay for human cAMP Responsive Element (CRE) binding protein 3 (AID 2282926). The following applies: HepG2 CRE cis-reporter, Attagene multiplexed mRNA; actives raise or lower the signal. The method in brief:
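Capillary electrophoresis of 6-FAM-labelled, HpaI-digested PCR products quantified reporter transcripts. These came from HepG2 transiently transfected with cis-element reporters and exposed to test chemicals for 24 hours, with DMSO defining baseline activity.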

Experiment [2] has as its target CCAAT/enhancer-binding protein beta (Homo sapiens) (UniProt P17676). In words: ATG_C_EBP_CIS: Attagene CIS-FACTORIAL HepG2 Assay for human CCAAT/Enhancer Binding Protein (C/EBP) beta (AID 2282927). Particulars: HepG2 Attagene cis-factorial transcription factor reporter; actives raise or lower the signal. The method in brief:
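HepG2 transiently transfected with multiplexed reporter units under cis-regulatory promoters reporting endogenous C/EBPb activity. After 24 h exposure, reporter mRNA assayed by RT-PCR, fluorescent labelling, HpaI digestion and capillary electrophoresis; bidirectional fitting versus DMSO.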

Experiment [3] is described as follows: ATG_CMV_CIS: Attagene CIS-FACTORIAL HepG2 Assay for human CMV (Internal Marker) (AID 2282928).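 Also: endpoint acts as a background internal control marker rather than a target.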 The following applies: HepG2 CMV promoter reporter, transcription factor profiling; actives raise or lower the signal. The method in brief: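 24 h chemical treatment, HepG2 with transient multi-reporter transfection; RNA → oligo(dT) RT → PCR → 6-FAM extension → HpaI digest → CE fluorescence. Bidirectional fit, DMSO negative control.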

Experiment [4] is described as follows: ATG_DR4_LXR_CIS: Attagene CIS-FACTORIAL HepG2 Assay for human Liver X Receptor (LXR), DR4 submotif (AID 2282929). Particulars: HepG2 Attagene DR4 cis-reporter, mRNA transcription; actives raise or lower the signal. In outline: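 Transiently transfected HepG2 liver cells; cis-regulated reporters; 24 h dosing. RT-PCR plus CE read-out of reporter mRNA. DMSO baseline, bidirectional curve fitting.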

The target in experiment [5] is Aryl hydrocarbon receptor (Homo sapiens) (UniProt P35869). Briefly: ATG_Ahr_CIS: Attagene CIS-FACTORIAL HepG2 Assay for human Aryl Hydrocarbon Receptor (Ahr) (AID 2282930). Particulars: HepG2 AhR cis-factorial reporter transcription; actives raise or lower the signal. In outline: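 HepG2 cells transiently transfected with cis-element-driven multiplexed reporter units; endogenous AhR activity read as reporter mRNA 24 h after dosing, via RT-PCR, 6-FAM labelling, HpaI digestion and capillary electrophoresis. Bidirectional fit relative to DMSO.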
Chain of Aryl hydrocarbon receptor (Homo sapiens) (P35869 whole entry, looked up): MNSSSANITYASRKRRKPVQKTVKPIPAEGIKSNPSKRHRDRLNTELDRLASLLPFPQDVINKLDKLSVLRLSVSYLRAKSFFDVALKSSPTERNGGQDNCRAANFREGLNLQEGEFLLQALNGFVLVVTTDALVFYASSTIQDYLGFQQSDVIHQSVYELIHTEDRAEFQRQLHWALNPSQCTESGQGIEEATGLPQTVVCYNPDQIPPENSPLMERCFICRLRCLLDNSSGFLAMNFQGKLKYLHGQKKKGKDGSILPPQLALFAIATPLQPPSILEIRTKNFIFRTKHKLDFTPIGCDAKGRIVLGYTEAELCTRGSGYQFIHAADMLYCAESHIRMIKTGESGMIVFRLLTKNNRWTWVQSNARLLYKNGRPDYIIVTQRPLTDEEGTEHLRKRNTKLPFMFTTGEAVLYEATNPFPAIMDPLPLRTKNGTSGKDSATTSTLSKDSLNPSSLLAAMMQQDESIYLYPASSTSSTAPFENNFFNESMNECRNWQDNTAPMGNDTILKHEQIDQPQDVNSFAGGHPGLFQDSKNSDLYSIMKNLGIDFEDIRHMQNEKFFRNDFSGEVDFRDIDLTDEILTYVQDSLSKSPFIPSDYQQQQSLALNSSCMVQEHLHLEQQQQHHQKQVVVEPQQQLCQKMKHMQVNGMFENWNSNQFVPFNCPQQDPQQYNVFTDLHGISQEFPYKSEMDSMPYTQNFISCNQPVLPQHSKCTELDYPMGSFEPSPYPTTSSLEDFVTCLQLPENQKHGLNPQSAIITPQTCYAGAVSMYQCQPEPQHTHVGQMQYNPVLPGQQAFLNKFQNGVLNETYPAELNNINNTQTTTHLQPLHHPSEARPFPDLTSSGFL

Experiment [6] can be described thus: ATG_AP_1_CIS: Attagene CIS-FACTORIAL HepG2 Assay for human Activator Protein 1 (AP-1) (AID 2282931). Particulars: HepG2 Attagene cis-factorial AP-1 reporter mRNA; actives raise or lower the signal. In outline: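 We transfected HepG2 cells transiently with a set of cis-regulated reporter transcription units, dosed them for 24 h, and quantified reporter mRNA via RT-PCR and capillary electrophoresis, scoring gain or loss of signal relative to DMSO.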

The nature of experiment [7]: ATG_BRE_CIS: Attagene CIS-FACTORIAL HepG2 Assay for human Bone Morphogenetic Protein (BMP) Response Element (BRE) (AID 2282933). The following applies: HepG2 BMP response element reporter, Attagene transcription factor profiling; actives raise or lower the signal. In outline:
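Endogenous transcription factor activity at a BMP response element was monitored in transfected HepG2 cells 24 h after dosing. Fluorescent RT-PCR products were resolved by capillary electrophoresis, and activity was fitted in both directions versus DMSO.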

In experiment [8] the target is Transcription factor E2F1 (Homo sapiens) (UniProt Q01094). Briefly: ATG_E2F_CIS: Attagene CIS-FACTORIAL HepG2 Assay for human E2F Transcription Factor 1 (AID 2282935). The following applies: HepG2 Attagene cis-reporter, E2F reporter RNA transcripts; actives raise or lower the signal. In outline: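 Transient MRTU transfection of HepG2; 24 h compound exposure; RNA → oligo(dT) RT → PCR → FAM label → HpaI cut → CE fluorescence. Gain/loss of signal fit against DMSO.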
Chain of Transcription factor E2F1 (Homo sapiens) (Q01094 whole entry, looked up): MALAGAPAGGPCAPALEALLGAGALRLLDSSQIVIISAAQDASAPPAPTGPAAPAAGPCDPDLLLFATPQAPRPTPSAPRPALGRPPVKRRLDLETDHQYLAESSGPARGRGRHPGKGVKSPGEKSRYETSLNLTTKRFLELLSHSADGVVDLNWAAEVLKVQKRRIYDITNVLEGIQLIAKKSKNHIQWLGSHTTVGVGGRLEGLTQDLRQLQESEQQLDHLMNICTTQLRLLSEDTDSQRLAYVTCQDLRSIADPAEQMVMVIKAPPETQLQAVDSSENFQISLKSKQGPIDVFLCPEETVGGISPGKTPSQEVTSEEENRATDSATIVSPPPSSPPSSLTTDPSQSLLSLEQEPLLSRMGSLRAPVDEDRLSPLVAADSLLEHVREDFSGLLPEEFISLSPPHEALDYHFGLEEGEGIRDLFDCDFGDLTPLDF

Experiment [9] can be described thus: ATG_E_Box_CIS: Attagene CIS-FACTORIAL HepG2 Assay for human Enhancer Box (E-box) (AID 2282936). Particulars: HepG2 E-box cis-reporter transcription, actives raise or lower the signal. In outline:
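Transiently transfected HepG2, endogenous TF-driven reporters, 24 h dosing. Readout: RT-PCR plus capillary electrophoresis of fluorescent reporter fragments. Gain or loss of signal fitted bidirectionally against DMSO baseline.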

Experiment [10] can be described thus: ATG_M_61_CIS: Attagene CIS-FACTORIAL HepG2 Assay for M61 Transcription Factor (Internal Marker) (AID 2282937). Particulars: HepG2 Attagene CIS-FACTORIAL M61 internal marker reporter; actives raise or lower the signal. The method in brief:
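Multiplexed reporter mRNA assay, HepG2 human hepatoma cells, 24 h treatment. Signal: FAM-labelled, HpaI-digested RT-PCR fragments by CE. Fit: bidirectional, baseline DMSO.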

The nature of experiment [11]: ATG_EGR_CIS: Attagene CIS-FACTORIAL HepG2 Assay for human Early Growth Response 1 (EGR1) (AID 2282938). Particulars: HepG2 Attagene CIS-FACTORIAL EGR reporter mRNA; actives raise or lower the signal. In outline: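 Multiplexed cis-reporter system in human hepatoma HepG2 cells, transiently transfected. Cells are dosed for 24 h; reporter transcripts are amplified, fluorescently tagged and sized by capillary electrophoresis, with DMSO as negative control.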

A short description of experiment [12]: ATG_M_19_CIS: Attagene CIS-FACTORIAL HepG2 Assay for M19 Transcription Factor (Internal Marker) (AID 2282939). The following applies: HepG2 Attagene CIS-FACTORIAL M19 internal marker reporter; actives raise or lower the signal. The method in brief:
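Background-control endpoint from a multiplexed HepG2 reporter panel. Cells carrying cis-regulated reporter constructs are treated 24 h, then reporter transcripts are amplified, fluorescently labelled and sized by capillary electrophoresis. DMSO defines baseline.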

Experiment [13] is described as follows: ATG_ERE_CIS: Attagene CIS-FACTORIAL HepG2 Assay for Estrogen Response Element (ERE) (AID 2282940). Particulars: HepG2 ERE cis-reporter, Attagene RNA transcript; actives raise or lower the signal. The method in brief:
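Cells used were human hepatoma HepG2, transfected with multiple reporter transcription units under cis-regulatory promoters. Reporter mRNA, read 24 h post-dosing via fluorescent RT-PCR products on capillary electrophoresis, was fitted bidirectionally relative to DMSO.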

Experiment [14] can be described thus: ATG_Ets_CIS: Attagene CIS-FACTORIAL HepG2 Assay for human Erythroblast Transformation Specific (ETS) (AID 2282941). Particulars: HepG2 ETS cis-reporter transcription, actives raise or lower the signal. The method in brief:
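Cis-regulated reporter mRNA induction in HepG2 (transient transfection), 24 h exposure, RT-PCR plus capillary electrophoresis detection; DMSO serves as negative control and baseline.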

Experiment [15] concerns the target Hepatocyte nuclear factor 3-beta (Homo sapiens) (UniProt Q9Y261). In words: ATG_FoxA2_CIS: Attagene CIS-FACTORIAL HepG2 Assay for human Forkhead box A2 (FOXA2) (AID 2282942). Particulars: HepG2 cis-reporter transcription factor activity, 24 h; actives raise or lower the signal. In outline:
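Multiplexed cis-element reporter assay in transiently transfected HepG2. Twenty-four hours post-dosing, RNA was reverse-transcribed, amplified, FAM-labelled, HpaI-digested and separated by CE. Activity gain or loss relative to DMSO.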

Experiment [16] in a line: ATG_FoxO_CIS: Attagene CIS-FACTORIAL HepG2 Assay for human Forkhead box O (FoxO) (AID 2282943). Particulars: HepG2 Attagene cis-reporter, FoxO element, mRNA; actives raise or lower the signal. In outline:
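HepG2 cells transiently transfected with cis-element-driven reporter units report endogenous FoxO activity. After 24 h chemical exposure, reporter mRNA quantified by RT-PCR, fluorescent labeling, HpaI digestion and capillary electrophoresis; bidirectional fit versus DMSO.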

Experiment [17] in a line: ATG_GATA_CIS: Attagene CIS-FACTORIAL HepG2 Assay for human GATA Binding Protein (AID 2282944). Particulars: HepG2 GATA cis-element reporter, Attagene multiplex mRNA; actives raise or lower the signal. In outline: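 Endogenous transcription factor activity was captured through cis-promoter-driven reporters in transfected HepG2 cells. After 24 h exposure, reporter transcripts were quantified by RT-PCR with fluorescent capillary electrophoresis, and responses fitted both directions against DMSO.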

Experiment [18] can be described thus: ATG_GLI_CIS: Attagene CIS-FACTORIAL HepG2 Assay for human Zinc Finger Protein GLI1 (AID 2282945). Particulars: HepG2, Attagene cis-factorial reporter mRNA, GLI element; actives raise or lower the signal. In outline: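 Transiently transfected HepG2 cells report endogenous transcription factor activity via cis-element-driven reporter units. After 24 h compound exposure, reporter mRNA was measured by RT-PCR with capillary electrophoresis; bidirectional fitting against DMSO baseline.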

Experiment [19] can be described thus: ATG_AP_2_CIS: Attagene CIS-FACTORIAL HepG2 Assay for human Activator Protein 2 (AP-2) (AID 2282932). The following applies: HepG2 AP-2 cis-reporter, Attagene transcription factor profiling; actives raise or lower the signal. The method in brief: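 Read-out: fluorescent reporter mRNA via RT-PCR and capillary electrophoresis, 24 h post-dose in transiently transfected HepG2. Endogenous factors drive cis-promoter reporters; gain or loss of signal fitted bidirectionally against DMSO.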

Experiment [20] has as its target Retinoic acid receptor alpha (Homo sapiens) (UniProt P10276). In words: ATG_DR5_RAR_CIS: Attagene CIS-FACTORIAL HepG2 Assay for human Retinoic Acid Receptor Alpha (RARE), DR5 submotif (AID 2282934). The following applies: HepG2 Attagene cis-factorial RARE DR5 reporter, mRNA; actives raise or lower the signal. The method in brief:
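HepG2 cells transiently transfected with multiplexed reporter units; DR5 cis-element drives reporter through endogenous transcription factors. After 24 h dosing, reporter mRNA quantified by RT-PCR, fluorescent labeling, HpaI digestion and capillary electrophoresis; bidirectional fitting versus DMSO.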

Chain of Hepatocyte nuclear factor 3-beta (Homo sapiens) (Q9Y261 whole entry, looked up): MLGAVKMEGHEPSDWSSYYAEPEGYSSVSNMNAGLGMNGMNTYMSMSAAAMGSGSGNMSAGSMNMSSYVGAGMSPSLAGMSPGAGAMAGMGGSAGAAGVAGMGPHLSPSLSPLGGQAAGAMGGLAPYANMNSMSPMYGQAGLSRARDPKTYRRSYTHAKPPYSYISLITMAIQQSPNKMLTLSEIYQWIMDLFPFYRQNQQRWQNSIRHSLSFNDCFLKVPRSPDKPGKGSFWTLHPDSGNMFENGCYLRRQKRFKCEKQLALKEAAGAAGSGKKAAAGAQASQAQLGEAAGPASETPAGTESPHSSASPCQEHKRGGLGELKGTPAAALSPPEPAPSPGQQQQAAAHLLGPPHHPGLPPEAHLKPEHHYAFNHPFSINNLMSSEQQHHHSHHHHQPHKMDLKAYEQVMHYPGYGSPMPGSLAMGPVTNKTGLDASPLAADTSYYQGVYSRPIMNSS
Chain of CCAAT/enhancer-binding protein beta (Homo sapiens) (P17676 whole entry, looked up): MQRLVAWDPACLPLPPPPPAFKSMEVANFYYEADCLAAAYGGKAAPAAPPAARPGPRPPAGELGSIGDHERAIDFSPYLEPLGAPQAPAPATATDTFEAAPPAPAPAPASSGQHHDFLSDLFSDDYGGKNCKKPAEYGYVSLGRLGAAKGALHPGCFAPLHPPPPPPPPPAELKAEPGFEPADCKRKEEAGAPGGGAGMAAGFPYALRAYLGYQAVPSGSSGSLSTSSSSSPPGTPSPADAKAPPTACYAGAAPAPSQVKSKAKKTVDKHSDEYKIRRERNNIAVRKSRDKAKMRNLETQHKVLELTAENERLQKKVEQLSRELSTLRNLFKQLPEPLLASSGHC
Chain of Retinoic acid receptor alpha (Homo sapiens) (P10276 whole entry, looked up): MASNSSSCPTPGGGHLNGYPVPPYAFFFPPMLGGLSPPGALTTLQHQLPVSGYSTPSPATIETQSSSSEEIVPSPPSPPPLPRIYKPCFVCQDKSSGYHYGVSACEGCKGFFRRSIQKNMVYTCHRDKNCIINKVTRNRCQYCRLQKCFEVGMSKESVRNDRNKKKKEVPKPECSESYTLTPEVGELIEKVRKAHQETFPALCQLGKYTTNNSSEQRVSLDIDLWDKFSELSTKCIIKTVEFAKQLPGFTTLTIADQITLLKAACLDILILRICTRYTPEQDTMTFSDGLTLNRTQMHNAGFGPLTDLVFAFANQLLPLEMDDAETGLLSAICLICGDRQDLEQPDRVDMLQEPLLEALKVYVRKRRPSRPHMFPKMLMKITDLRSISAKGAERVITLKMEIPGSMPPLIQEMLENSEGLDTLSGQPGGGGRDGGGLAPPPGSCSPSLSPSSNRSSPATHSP

As to `CCC[CH2][Sn]([Cl])([CH2]CCC)[CH2]CCC`, the compound was classed as inactive in experiment [1], in experiment [5], in [7], in experiment [8], in experiment [10] and in experiment [12]. Further, the compound was called inactive in experiment [13], in [14], in experiment [15], in [16], in [17] and in experiment [18]. Further, the AC50 in experiment [2] was 97 nM (active); in experiment [3], 552 nM (active); in [4], 412 nM (active); in [6] it was 522 nM (active); in experiment [9], 627 nM (active); in experiment [11] it was 659 nM (active).

With `CCN(CC)CCO`, the compound was classed as inactive in experiment [1], in [2], in experiment [3], in experiment [4], in experiment [5] and in [6]. Besides, the call in experiment [7], in experiment [8], in experiment [9], in experiment [10], in [11] and in [12] was inactive. The outcome in [14], in [15], in experiment [16], in experiment [17] and in experiment [18] was inactive.

Regarding `O=C(N[C@H](c1ccccc1)[C@@H]1CN2CCC1CC2)c1c(Cl)ccc(C(F)(F)F)c1Cl`, the compound was classed as inactive in experiment [1], in [2], in [3], in [4], in [5] and in experiment [6]. The result in experiment [7], in experiment [8], in [9], in [10], in experiment [11] and in experiment [12] was inactive. The result in experiment [14], in experiment [15], in experiment [16], in experiment [17] and in experiment [18] was inactive.

Consider `CCCCCCCCOC(=O)c1ccc(C(=O)OCCCCCCCC)c(C(=O)OCCCCCCCC)c1`, for which the call in experiment [1], in experiment [2], in experiment [3], in experiment [4], in experiment [5] and in [19] was inactive. In addition, the compound was classed as inactive in experiment [7], in experiment [20], in experiment [8], in experiment [9], in [10] and in experiment [11]. In addition, the result in experiment [12], in experiment [14], in experiment [15], in [16] and in experiment [17] was inactive. Besides, in experiment [18], the AC50 was 26300 nM (active).
